The list is not random: actives were taken first. Their share in the collection is about 2.4%.
D2 antagonist: antagonizes the human D2 dopamine receptor. inhibition, % at 10 µM. hit rate 2% among 340,000. HEK293 TREx D2 cells, calcium flux, dopamine EC80; in the data active = inhibition above about 30%; inactive = below that, where a call was filed
Target sequence (P14416 whole entry, looked up): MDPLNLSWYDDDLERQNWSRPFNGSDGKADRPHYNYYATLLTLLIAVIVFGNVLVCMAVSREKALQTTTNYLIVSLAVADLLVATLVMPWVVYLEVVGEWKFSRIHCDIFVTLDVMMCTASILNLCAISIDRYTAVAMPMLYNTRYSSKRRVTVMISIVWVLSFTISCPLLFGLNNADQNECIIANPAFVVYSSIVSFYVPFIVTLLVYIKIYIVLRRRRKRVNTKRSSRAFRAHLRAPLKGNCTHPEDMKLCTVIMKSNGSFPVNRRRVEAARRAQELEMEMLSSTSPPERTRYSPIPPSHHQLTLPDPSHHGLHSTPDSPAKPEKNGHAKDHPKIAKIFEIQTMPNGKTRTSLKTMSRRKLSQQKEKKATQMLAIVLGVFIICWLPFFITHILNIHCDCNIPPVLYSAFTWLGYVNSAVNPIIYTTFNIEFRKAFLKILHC
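HEK293 T-REx D2 cells, tet-induced, calcium dye no-wash. Cpd pintool add, 180 s kinetic, then EC80 DA, 180 s kinetic. Ca flux read.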
D2 PAM-1: human D2 receptor positive allosteric modulation | AID 624464 | hit rate 0.23% among 360,000 | potentiation, % (concentration not given with the values) | DiscoveRx D2 beta-arrestin cells, luminescence, 90 min; 100% = 57 uM dopamine signal | P14416; in the data active = potentiation above about 50%
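D2 cells co-treated with compound plus 50 nM dopamine (EC20) for 90 min at 37 deg C to detect potentiation. Beta-arrestin recruitment was read as enzyme-fragment luminescence after 1 h at ambient temperature. Full response was set by 57 uM dopamine.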
D2 ag-1: human D2 receptor agonism in beta-arrestin assay. P14416. DiscoveRx PathHunter D2 beta-arrestin, luminescence, 90 min; 100% = 57 uM dopamine signal. activation, % (test concentration not listed). hit rate 0.084% among 360,000. AID 624465; in the data active = activation above about 40%
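DiscoveRx PathHunter D2 beta-arrestin cells (2,100/well) attached overnight, then compound-stimulated 90 min at 37 C in HBSS/10 mM HEPES/0.1% Tween-20 buffer; beta-galactosidase complementation read by luminescence after 1 h at ambient temperature. Dopamine 57 uM final (EC100) as control.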
D2 PAM-2: positive allosteric modulators of human D2 dopamine receptor; HEK293 T-REx D2, calcium flux, EC20 dopamine potentiation; potentiation, % at 10 µM; hit rate 0.34% among 340,000;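 active = potentiation over 3 SD above the plate norm, cut at about 30% in these data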
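Cells plated with tetracycline inducer and held overnight at 30 C; calcium dye loaded 30–90 min at room temperature; baseline taken, compound added and read 180 s; EC20 dopamine then added and read 180 s.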
D2 ag-2: D2 dopamine receptor (human) agonism; hit rate 0.53% among 340,000; P14416; activation, % at 2 µM; HEK293 T-REx D2 cells, calcium flux agonist mode;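 active = activation over 3 SD above normal in the single-dose calcium agonist read, cut at about 30% in these data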
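Calcium-flux readout, 1 cycle/sec over 180 s following compound pin transfer, in inducible HEK293 Trex D2 cells (force-coupled); dopamine controls included. Positive calcium responses during this window marked compounds as potential agonists.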
Each line names hits and unclear results; the compound was inactive in the other large screens; ! = not confirmed by another sample.

Cc1nc2sccn2c(=O)c1S(=O)(=O)N1CCN(c2ccccc2)CC1	none
CCc1ccc(S(=O)(=O)Nc2nccs2)cc1	D2 PAM-2 38
Cc1ccc(S(=O)(=O)Nc2cccc(C(=O)NCC(c3ccccc3)N(C)C)c2)cc1F (stereo not given)	D2 antagonist 79.2
O=C1OC2(c3ccccc31)c1cc(I)c(O)c(I)c1Oc1c2cc(I)c(O)c1I	D2 antagonist 53, D2 ag-2 105 (no result: D2 PAM-1, D2 ag-1)
CCOc1cc(/C=C2\SC(=S)N(Nc3ccccc3)C2=O)ccc1O	D2 antagonist 35.1
CCOC(=O)C1CCCN(c2c(C(=O)c3ccc(C)cc3)cnc3ccc(OCC)cc23)C1 (stereo not given)	none (no result: D2 antagonist, D2 PAM-1, D2 ag-1)
Cc1c(Cl)cccc1NC(=O)C(C)n1c(=O)cc(C)c2c(C)nn(-c3ccccc3)c21 (stereo not given)	none (no result: D2 antagonist, D2 PAM-1, D2 ag-1)
N#C/C(=C\c1c(N2CCOCC2)nc2ccccn2c1=O)C(=O)NC1CCS(=O)(=O)C1 (stereo not given)	D2 antagonist 38
CN1CCN(S(=O)(=O)c2ccc(Oc3ccc(Br)cc3F)nc2)CC1	D2 antagonist 34
CN(CCCOc1ccccc1Br)Cc1ccccc1	D2 antagonist 39
Cc1ccc(C(=O)NNc2ncnc3c2cnn3C)cc1	D2 antagonist 30.9
COc1ccccc1N1CCN(CC(O)COCCOc2ccc(Br)cc2)CC1 (stereo not given)	D2 antagonist 78
CCCn1c(CN2CCN(c3ccc(OC)cc3)CC2)nc2c1c(=O)[nH]c(=O)n2C	none (no result: D2 antagonist, D2 PAM-1, D2 ag-1)
O=C(CN1C(=O)COc2ccccc21)NCCCN1CCc2ccccc2C1	D2 antagonist 58
Cc1cccc(NC(=O)[C@@H]2CCCN2C2=NS(=O)(=O)c3ccccc32)c1C	none
COc1cccc(/C=N/NC(=O)CNC(=O)c2cccnc2)c1O	none
O=C(CSc1nnc(-c2ccccc2)c(-c2ccccc2)n1)N1CCc2ccccc21	D2 antagonist 69
CCOC(=O)Cn1c(=O)n(-c2ccccc2OC)c2nc(-c3ccccc3)nc(C(N)=O)c21	none (no result: D2 antagonist, D2 PAM-1, D2 ag-1)
CCOc1ccc(C(=O)NCCc2csc(-c3cccnc3)n2)cc1	none (no result: D2 antagonist, D2 PAM-1, D2 ag-1)
COc1ccccc1N1CCN(C(=O)C2CC=CCC2C(=O)O)CC1 (stereo not given)	D2 antagonist 32.9
CCN(CC(=O)NC(c1ccccc1)c1ccccc1)Cc1nc2ccccc2c(=O)[nH]1	D2 antagonist 32
Cc1ccc(NC(=O)Cn2c(=O)n(Cc3ccccc3)c(=O)c3c2c2cc(C)ccc2n3C)cc1	none (no result: D2 antagonist, D2 PAM-1, D2 ag-1)
COc1ccc(Br)cc1/C=N/NC(=O)C[n+]1ccccc1	D2 antagonist 40
Cc1[nH]n2c(=O)c3c(nc2c1-c1ccccc1)CCC3	D2 antagonist 35.9
Cc1ccc(-c2nnn(CC(=O)N(c3ccccc3)C(C(=O)NC3CCCC3)c3ccco3)n2)o1 (stereo not given)	D2 antagonist 33
CCOC(=O)c1c(S(=O)(=O)N2CCC(C(=O)N3CCN(c4cccc(C)c4C)CC3)CC2)c(C)n(C)c1C	none (no result: D2 antagonist, D2 PAM-1, D2 ag-1)
O=C(NCc1ccccc1)c1onc(CSc2ccccc2)c1C(=O)NCC1CC1	D2 antagonist 38.8
CC(C)CN1CCN(Cc2c[nH]c3ccccc23)CC1CCO (stereo not given)	none
Cc1ccc(S(=O)(=O)n2cc(-c3ccccc3)c(N)n2)cc1	none
CCc1ccc(NC(=O)CN(c2ccc(Cl)cc2)S(=O)(=O)c2ccsc2C(=O)OC)cc1	none (no result: D2 antagonist, D2 PAM-1, D2 ag-1, D2 ag-2)
COc1ccc(NC(=O)C/C(C)=N/NC(=O)CCc2ccccc2)c(OC)c1	D2 antagonist 39.9
COc1ccc2cc(C(=O)/C=C/c3cc(OC)c(O)c(OC)c3)ccc2c1	none
COc1ccc(C(=O)Nc2ccccc2N2CCOCC2)cc1[N+](=O)[O-]	none
O=C(NCCCN1CCOCC1)c1cccc(S(=O)(=O)N2CCN(c3ccccc3)CC2)c1	none
COc1ccccc1N(CC(O)Cn1ccnc1C)S(=O)(=O)c1ccccc1 (stereo not given)	D2 antagonist 34
Clc1cc(Cl)c(OCc2nc(-c3ccccn3)no2)cc1Cl	none
COc1ccc(NC(c2ccccc2)c2ccncc2)cc1 (stereo not given)	D2 antagonist 41
Cc1oc(-c2ccccc2F)nc1CN1CCC(C(=O)NCCc2ccccc2)CC1	none (no result: D2 antagonist, D2 PAM-1, D2 ag-1)
COc1ccc(CNC(=O)c2cc3c(=O)oc4ccc(C)cc4c3s2)c(OC)c1	none (no result: D2 antagonist, D2 PAM-1, D2 ag-1)
C=CC[N+](C)(C)CCCNC(=O)/C=N/O	D2 antagonist 62
COc1ccccc1CNC(=O)Nc1ccc2c(c1)N(C)C(=O)c1ccccc1S2	none (no result: D2 antagonist, D2 PAM-1, D2 ag-1)
CCc1cccc(NC(=O)Nc2csc3c2CCCC3)c1	none (no result: D2 antagonist, D2 PAM-1, D2 ag-1)
CC1=CS/C(=C(/C#N)C(=O)NCc2ccco2)N1c1ccccc1	D2 antagonist 30.5
COc1ccc(CNC(=O)CCc2c(C)c3cc4c(C)c(C)oc4cc3oc2=O)cc1OC	none (no result: D2 antagonist, D2 PAM-1, D2 ag-1, D2 ag-2)
CC(C)CCNC(=O)c1cnc2sc(N3CCCCC3)nn2c1=O	none (no result: D2 antagonist, D2 PAM-1, D2 ag-1)
Nn1c(SCC(=O)N2CCCCCC2)nnc1-c1ccncc1	D2 antagonist 30
Cc1ccc(NC(=O)/C(C#N)=C/c2cc(C)n(-c3ccc(Br)cc3)c2C)cc1C	none (no result: D2 antagonist, D2 PAM-1, D2 ag-1, D2 PAM-2)
Cc1ccc(C(=O)NCCc2nnc3ccc(SCC(=O)Nc4c(C)cc(C)cc4C)nn23)cc1	none
CCOC(=O)C1=C(C)N=c2s/c(=C3/C(=O)Nc4ccccc43)c(=O)n2C1c1ccc(C)cc1 (stereo not given)	none
COc1ccc(OCC(=O)NCCCN2CCOCC2)cc1	D2 antagonist 32
Cc1ccc(CNC(=O)c2c3c(nc4ccccc24)C(=O)N(C2CCCCC2)C3)cc1	none (no result: D2 antagonist, D2 PAM-1, D2 ag-1)
C/C=C(\C)C(=O)Nc1cccc(C2=NOC3(C2)C[C@H](C(N)=O)N(C(=O)c2cc([N+](=O)[O-])cc([N+](=O)[O-])c2)C3)c1 (stereo not given in full)	D2 PAM-1 71
COc1ccccc1CNC(=O)COC(=O)C1CCN(S(=O)(=O)c2ccc(C)c(C)c2)CC1	D2 PAM-2 30
Cc1cccc(C)c1NS(=O)(=O)c1ccc2c(c1)C(=O)c1ccccc1C2=O	D2 PAM-1 60
CC(C)(C)c1ccc(OCc2nc(-c3ccccn3)no2)c(Br)c1	D2 antagonist 38.3
Cc1cc(C)c(OCCCCN(C)Cc2ccccc2)c(C)c1	D2 antagonist 33
CCOc1ccccc1NC(=O)c1ccc2c(Cl)c3c(nc2c1)CCC3	none (no result: D2 antagonist, D2 PAM-1, D2 ag-1, D2 ag-2)
CCn1ccc2cc(S(=O)(=O)N3CCCN(C(=O)NCCOC)CC3)ccc21	none (no result: D2 antagonist, D2 PAM-1, D2 ag-1)
CC(C)CCNC(=O)CCCN1C(=O)c2ccccc2Sc2ncccc21	none (no result: D2 antagonist, D2 PAM-1, D2 ag-1)
Oc1c(C(c2ccccc2)N2CCN(c3cccc(Cl)c3)CC2)sc2nc(-c3ccco3)nn12 (stereo not given)	none (no result: D2 antagonist, D2 PAM-1, D2 ag-1)
CC(C)CC(=O)Nc1ccccc1N1CCN(C(=O)c2ccccc2)CC1	D2 PAM-1 62
CN(C)CCOC(c1ccc(Cl)cc1)c1ccccn1 (stereo not given)	D2 ag-1 98!
COc1ccccc1N1CCN(Cc2ccco2)CC1	none
CN1C(C(=O)c2ccccc2)=C(NC(=O)c2ccccc2Br)c2ccccc2S1(=O)=O	none (no result: D2 antagonist, D2 PAM-1, D2 ag-1)
Cc1cc(NC(=O)CSc2nc(C(C)C)nc3sc(C)c(C)c23)no1	D2 antagonist 35.3

From PubChem
